The campaign covered roughly 1,300 compounds. About 100 (7.7%) were called active. Not shown: some 19% with an inconclusive outcome. These entries were drawn from the full list. A number with no mark means an inactive call. The call rests on the fitted dose curve; in most records, active means well fitted activation curve with a large enough effect; inconclusive means small, poorly fitted or top-dose-only effect; inactive means no such curve, though single readings can be large or run the other way.
biological target: Luciferin 4-monooxygenase (Photinus pyralis) (UniProt P08659); assay: Firefly luciferase (FLuc-C-HiBiT) SDR gain of signal screen - without ATP; details: Purified FLuc-C-HiBiT, Nano-Glo HiBiT luminescence, no ATP; series mostly up to 32.7 µM; activation (signal gain): at the top concentration; further: nearly all actives have a fitted effect of over 55% in size
Description: PI: James Inglese Ph.D. National Center for Advancing Translational Sciences (NCATS), National Institute of Health (NIH), Maryland Discovery and optimization of novel protein-binding ligands underlies many of the methods and applications of biology, drug discovery, clinical diagnostics, and environmental toxicology. Assays for detecting the interaction of, for example, a molecule with a macromolecular target also referred to here as the target of interest (TOI) is dependent on a compatible output technology. Depending on the nature and knowledge surrounding the TOI, whether a receptor, enzyme, regulatory subunit or scaffold, or a sequence-defined nucleic acid folded into a complex tertiary structure, assay strategies can vary widely. Here we exploit ligand-biased changes in the structural dynamics of the target protein to control reporter alpha complementation allowing a non-competitive, non-functional, non-separation measure of ligand-target interaction. […] Secondly, we show the specificity and sensitivity of the SDR for the Abelson tyrosine kinase (ABL1) compared to the serine/threonine protein kinase A, using an enriched chemical library of 128 compounds selected, in part, for activity annotated with ABL1 kinase activity using the Pharos database (3). References: (1) A. S. Dixon et al., NanoLuc Complementation Reporter Optimized for Accurate Measurement of Protein Interactions in Cells. ACS Chem Biol 11, 400-408 (2016). […] Chemistry & Biology, 19, 1060 - 1072 (2012). (3) K. J. Kelleher et al., Pharos 2023: an integrated resource for the understudied human proteome. Nucleic Acids Res 51, D1405-D1416 (2023).
1. Reagent. Dispense 4 uL FLuc-C-HiBiT enzyme-buffer solution per well at a final enzyme concentration of 10 nM with or without 10 uM ATP into columns 2-48 of white, solid bottom medium bind 1536-well plates (Greiner Bio-One) by BioRaptr 2. Dispense respective buffer without enzyme at 4 uL/well in column 1 of assay plates. 2. Compounds. Library compounds and PTC124 control added at 23 nL per well, transfer by Pin Tool. 3. Incubation. Incubate enzyme and compounds at room temperature for >30 min, protect from light. 4. Reagent. (SDR assay) Add 3 uL/well of Nano-Glo HiBiT reagent (Promega) to assay plates for SDR assay without ATP. 5. Incubation. Incubate enzyme and substrate or detection reagent at room temperature for 5-10 min, protect from light. 6. Detector. HiBiT SDR assay measured using CCD-based camera (ViewLux) with settings as follows: Exposure, 1 sec; Gain, High; Speed, Slow; Binning, 2X. REFERENCES: Inglese J, Shamu CE and Guy RK, Reporting data from high throughput screening of small molecule libraries, Nature Chemical Biology, 2007, 3(8): 438-441. doi.org/10.1038/nchembio0807-438.
Potency means the concentration at half of the fitted maximal effect.

Sequence of Luciferin 4-monooxygenase (Photinus pyralis) (P08659 whole entry, looked up): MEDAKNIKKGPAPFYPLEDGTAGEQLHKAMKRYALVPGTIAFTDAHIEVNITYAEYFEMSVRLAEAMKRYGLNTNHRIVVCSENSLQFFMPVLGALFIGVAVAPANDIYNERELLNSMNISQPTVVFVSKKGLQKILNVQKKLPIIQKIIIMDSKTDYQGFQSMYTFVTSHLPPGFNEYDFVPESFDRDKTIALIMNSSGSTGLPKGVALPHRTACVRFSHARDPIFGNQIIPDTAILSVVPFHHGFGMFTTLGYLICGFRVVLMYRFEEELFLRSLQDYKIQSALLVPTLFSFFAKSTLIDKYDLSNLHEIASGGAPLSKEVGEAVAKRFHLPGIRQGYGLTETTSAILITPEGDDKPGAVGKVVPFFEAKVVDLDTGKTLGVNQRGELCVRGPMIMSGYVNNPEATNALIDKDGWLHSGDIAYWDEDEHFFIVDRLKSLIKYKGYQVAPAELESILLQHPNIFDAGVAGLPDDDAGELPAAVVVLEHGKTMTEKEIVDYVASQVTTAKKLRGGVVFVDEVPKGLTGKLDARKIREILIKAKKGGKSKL

Compound	activation (signal gain)	Potency
COc1ccc(CC(=O)Nc2ccc(-c3nc4ccccc4s3)c(C)c2)cc1	11.5%	
OCc1cccc(-c2cc3c(cn2)CN(Cc2ccccc2)CCN3)c1	19.2% [at 49.3 µM]	
O=C(NCC1CC1)C1CCN(C(=O)c2ncn3c2COC(c2ccccc2)C3)CC1 (centres undefined)	12.6%	
Cc1nn(-c2ccc(C(C)(C)C)cc2)c(C)c1[C@@H]1C=C[C@@H](NC(=O)c2ccco2)C1	9.96% [at 49.3 µM]	
Cc1nn(-c2ccc(C(C)C)cc2)c(C)c1[C@@H]1C=C[C@@H](NC(=O)Nc2ccccc2)C1	14.5% [at 49.3 µM]	
C[S+](=O)([O-])CCn1ncc2cc(OCc3cccc(-c4ccccc4)c3)ccc21	15.9% [at 49.3 µM]	
Cc1nn(-c2ccc(C(C)C)cc2)c(C)c1[C@@H]1C=C[C@@H](NC(=S)NCC(C)C)C1	13.7% [at 49.3 µM]	
Cc1cccc(C(=O)Nc2ccc(-c3nc4ccccc4s3)c(C)c2)c1	21.9%	
Cc1ccc(C(=O)Nc2ccc(-c3nc4ccccc4s3)c(O)c2)cc1	15.8%	
Cc1cc2nn(-c3ccc(Cl)cc3)nc2cc1NC(=O)C(C)C	17.2%	
O=C(Nc1ccccc1)c1nc2c(o1)CCN(Cc1cccc(Cl)c1)CC2	18.4% [at 49.3 µM]	
Oc1cccc(-c2cc3c(cn2)CN(Cc2cccnc2)CCN3)c1	18.1% [at 49.3 µM]	
O=C(CSc1ccc(F)cc1)Nc1ccccc1-c1nc2ccccc2s1	10.6%	
Cc1ccc(Cl)cc1-n1ncc2c(N3CCC(C(N)=O)CC3)ncnc21	12%	
CC(=O)c1ccc(NC(=O)CSc2nnc(NC(=O)Nc3ccccc3)s2)cc1	19.1%	
Cc1nn(-c2ccc(C(C)C)cc2)c(C)c1[C@@H]1C=C[C@@H](NC(=O)CC2(CC(=O)O)CCCC2)C1	15.4%	
COc1ccc(-c2cc(N3CCCC(NC(=O)c4ccsc4)C3)n[nH]2)cc1 (centres undefined)	19.3%	
CN1CCN(C[C@@H]2CN(C(=O)CCCc3ccccc3)C[C@@H]2CO)CC1	8.6%	
COc1cccc(-c2nc3ccc(-c4ccc5c(c4)OCO5)cc3o2)c1OC	24.4%	
Cc1ccc(-c2nnc(SCc3ccccc3C)o2)cc1	13.5%	
Oc1ccc(-c2nc(C3CC3)nc3c2CCN(Cc2cccc(F)c2)CC3)cc1	9.06%	
Cc1ccc2cc(CN3CCN(CC(N)=O)CC3)c(-c3cccs3)nc2c1	17.7%	
Cc1ccc(-n2ncc3c(N4CCC(C(N)=O)CC4)ncnc32)cc1	15.7%	
Cc1ccc(-c2nc(C(=O)N(C)Cc3ccccc3)no2)cc1	13.1%	
O=C(NCc1ccc(F)c(Cl)c1)C1CCN(C(=O)c2ncn3c2COC(c2ccccc2)C3)CC1 (centres undefined)	12%	
CC(=O)c1nn(-c2ccc(OC(F)(F)F)cc2)nc1Nc1ccccc1	14.5%	
OC1(CN2CCCCC2)CCN(c2nc3ccccc3s2)C1 (centres undefined)	16%	

Compound	activation (signal gain)	Potency
Cc1ccc(C2Cn3nnc(C(=O)N4CCC(C(=O)NCCc5ccccc5)CC4)c3CO2)cc1 (centres undefined)	9.42%	
CNc1nc(C(=O)NCc2ccc3[nH]c(-c4ccc(F)cc4)c(C)c3c2)cs1	13.1%	
COc1ccc(C)cc1NC(=O)Nc1cccc(-c2ccc(N3CCCCC3)nn2)c1		8.81 µM (active)
Cc1cccc(-c2cccc(NC(=O)C3CCCN(C(=O)CC(F)(F)F)C3)c2)c1 (centres undefined)	12.4%	
CC(=O)Oc1ccccc1C(=O)Nc1ccc(-c2nc3ccc(C)cc3s2)cc1	20.9%	
O=C(NCc1ccccc1)C1CCN(C(=O)c2ncn3c2COC(c2ccccc2)C3)CC1 (centres undefined)	16.6%	
Cn1ccnc1CN1CCc2nc(C(=O)Nc3ccccc3)oc2CC1	18.4% [at 49.3 µM]	
O=C(COc1ccc(Cl)cc1)Nc1ccc(-c2nc3cc(Cl)ccc3o2)c(O)c1	11.7%	
Fc1ccc(Nc2nc(-c3ccccc3F)no2)cc1	22%	
CCNC(=O)C1C(c2cccc(NC(=O)c3ccc(OC)cc3)c2)OC(=O)N1Cc1ccc(C)cc1 (centres undefined)	19.8%	
O=C([C@@H]1C[C@@H](O)[C@H](O)[C@@H]2NC(=S)N(c3ccc(OC(F)(F)F)cc3)[C@@H]21)N1CCCCC1	18.3%	
OCCN1CCN(c2nc(N3CCCCC3)c3cnn(-c4ccc(Cl)cc4)c3n2)CC1	11.8%	
COc1cc(F)ccc1-c1ccc(COc2ccc3c(cnn3CCC(=O)O)c2)cc1	10.6% [at 49.3 µM]	
COc1ccccc1OC1(C(=O)O)CCN(c2ncnc3nc[nH]c23)CC1	11.8%	
CC(C)C(=O)Nc1cc(-c2nc3ccccc3s2)ccc1Cl	11.7%	
OCC1CCCN(c2ncnc3c2cnn3-c2ccccc2)C1 (centres undefined)		1.76 µM (active)
CN1c2cc(C(=O)Nc3ccccc3)ccc2C(=O)N2CCCCCC21 (centres undefined)	17%	
CC(=O)Nc1ccc(NC(=O)CCCc2nc(-c3ccc(C(C)(C)C)cc3)no2)cc1	24.7%	
O=C(/C=C/c1ccccc1)Nc1cc(-c2nc3cc(Cl)ccc3o2)ccc1Cl	14.8%	
Cc1cc(C)n(CCC(=O)N2CCC(Cc3noc(C4CC4)n3)C2)n1 (centres undefined)	9.71%	
COc1ccc(-c2nc3ccccc3s2)cc1NC(=O)COc1ccccc1C	7.67%	
O=C(CCCc1ccccc1)N1CCC2(CC1)CC(O)CCO2 (centres undefined)	21.2%	
CCOC(=O)C1CCN(C(=O)c2cccc3c2CCN3C(=O)Nc2ccccc2)CC1	16.3%	
O=C(NC1CCN(c2cc(-c3ccc(F)cc3)[nH]n2)C1)c1cc2ccccc2[nH]1 (centres undefined)	18.6%	
Cc1nnn2c(C(=O)NC3CC3)cccc12	15.7% [at 65.7 µM]	
CCc1cccc(NC(=O)c2cc(-c3ccccc3)n[nH]2)c1	25.8%	
Cc1ccc(Nc2c(-c3ccc(N(C)C)cc3)nc3nc[nH]n23)cc1	18.3%	

— PubChem BioAssay AID1963318 (National Center for Advancing Translational Sciences (NCATS), 2024)
